# Compound activity as filed in PubChem BioAssay.
# RXFP1 ag: RXFP1 (human) receptor agonism | Q9HBX9 | HEK293T-RXFP1 cAMP TR-FRET, 30 min; response scale: percent of porcine relaxin response, buffer zero | Potency, µM (top dose mostly 57.5 µM), without a hit: top-dose activation, actives largely listed as activators | actives 0.3% (n = 370,000); note: potency is the fitted concentration of half-maximal effect; % is set by controls: 0 for no effect and ±100 for the full control effect; nearly all actives have a fitted effect of over 60% in size
# Target sequence (Q9HBX9 whole entry, looked up): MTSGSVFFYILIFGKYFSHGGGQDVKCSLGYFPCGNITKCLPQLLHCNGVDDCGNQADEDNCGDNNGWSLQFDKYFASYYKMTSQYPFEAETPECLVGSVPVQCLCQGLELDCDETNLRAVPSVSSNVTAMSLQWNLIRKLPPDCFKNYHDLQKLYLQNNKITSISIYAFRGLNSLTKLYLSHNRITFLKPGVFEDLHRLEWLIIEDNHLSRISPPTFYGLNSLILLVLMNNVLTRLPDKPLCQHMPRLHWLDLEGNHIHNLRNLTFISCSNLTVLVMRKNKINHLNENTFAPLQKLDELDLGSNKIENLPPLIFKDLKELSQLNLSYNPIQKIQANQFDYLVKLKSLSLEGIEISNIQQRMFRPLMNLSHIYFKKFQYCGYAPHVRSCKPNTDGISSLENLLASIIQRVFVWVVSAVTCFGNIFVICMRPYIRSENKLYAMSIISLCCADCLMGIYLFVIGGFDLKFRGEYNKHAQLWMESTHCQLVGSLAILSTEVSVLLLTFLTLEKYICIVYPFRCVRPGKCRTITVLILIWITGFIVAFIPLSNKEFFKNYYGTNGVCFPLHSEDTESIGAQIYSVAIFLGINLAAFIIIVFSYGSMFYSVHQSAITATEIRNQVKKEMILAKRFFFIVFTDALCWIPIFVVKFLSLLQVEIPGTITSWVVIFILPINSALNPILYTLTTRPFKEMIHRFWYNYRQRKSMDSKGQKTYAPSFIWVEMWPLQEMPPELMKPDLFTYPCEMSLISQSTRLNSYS
#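 cAMP rise read by TR-FRET after 30 min, 37C compound exposure (up to 58 uM) in RXFP1-transfected HEK293 cells with Ro 20174 present. EC50 from Hill-equation fits, with 29 nM porcine relaxin as 100% and buffer as basal.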
# BRCA1 expr act: increases BRCA1 expression; MCF7-BRCA1-FFLuc reporter, luminescence, 48 h; response scale: scaled: vehicle 0%, 10 µM genistein 100%; Potency, µM (series often up to 46.1 µM), without a hit: top-dose activation, most hits filed as activators; actives 1.1% (n = 380,000); AID 624202; note: potency is the fitted concentration of half-maximal effect; nearly all actives have a fitted effect of over 80% in size
#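 Compounds are tested at multiple concentrations on MCF7 BRCA1-luciferase reporter cells seeded at 2000 per well; after 48 h, a single luminescence end-point is taken and curves fitted to the normalized data.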
# Giardia kill: Giardia lamblia killing; Giardia lamblia trophozoite viability; activity change, % at 7.66 µM, hits read low; actives 0.15% (n = 340,000); AID 540267; in the data active = activity change below about -80%; inconclusive = between about -30% and that limit;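 note: parasites exposed to compound for two days anaerobically before the ATP read; % is set by controls: 0 for no effect and ±100 for the full control effect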
#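 Giardia lamblia trophozoites (100 cells/well) were incubated with compounds for 48 h at 37 deg C under anaerobic conditions. Viability was read as ATP content by one-step luminescence after 15-30 min at room temperature.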
# RXFP1 antagonist: RXFP1 (human) relaxin receptor antagonism; HEK293-RXFP1, relaxin-stimulated cAMP HTRF, 30 min; hits give low values; activity change, negative = inhibition, % at 57.5 µM; actives 0.59% (n = 350,000); AID 1259400;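 active = activity change of -60% or lower, but not beyond a set lower limit; inconclusive = change between -60% and -40%, or beyond the set limit; inactive = change above -40%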; note: % is set by controls: 0 for no effect and ±100 for the full control effect
# IL2 activator: activates IL-2 in a cell-based reporter assay; IL-2 activation reporter assay, cell-based qHTS; stimulated with anti-CD3/CD4/CD28 beads; in transgenic mouse T cells; activation, % (series mostly up to about 46 µM); actives 0.065% (n = 360,000); in the data active = activation above about 50%; inconclusive = mostly about 30% to 49%; note: 0% is about no effect
#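 Readout: EGFP and DsRed signals by fluorescent plate cytometry. Unstimulated transgenic mouse T cells received compound 60 min before antibody-bead stimulation, then incubated 18 h at 37 degrees C.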
# NPSR antag: antagonists of human neuropeptide S receptor cAMP signaling. Potency, µM (doses to about 38.3 µM), without a hit: at the top dose activity change, negative = inhibition, usual class: inhibitors. actives 1% (n = 220,000). CHO-NPSR cells, cAMP TR-FRET, antagonist mode. Q6W5P4; note: potency is the fitted concentration of half-maximal effect; % is set by controls: 0 for no effect and ±100 for the full control effect; nearly all actives have a fitted effect of over 50% in size
# An asterisk follows results filed as active; u = inconclusive; x = no result shown; [ ] = dose if it differs, or a comment. Hits are enriched below; roughly 1.9% of the tested compounds scored in any of these assays. Unless noted, calls come from the whole dose curve; as a rule, active = well fitted curve in the direction sought with a large enough effect; inconclusive = small, poorly fitted or top-dose-only effect, or another doubt; inactive = no such curve, though single readings can be large; an effect the other way counts as inactive or inconclusive.
SMILES,RXFP1 ag,BRCA1 expr act,Giardia kill,RXFP1 antagonist,IL2 activator,NPSR antag
COc1ccc2[nH]c(=O)c(-c3nnn(-c4ccccc4)n3)cc2c1,2%,u,1,x,-1,-21%
CCN1/C(=C/C=C/C=C/c2sc3ccccc3[n+]2CC)Sc2ccccc21,2%,-69%,x,x,x,7.9µM*
Cc1ccc(C(=O)c2cc(O)c(O)c([N+](=O)[O-])c2)cc1,x,x,x,-39,x,x
O=C(NCCc1ccc(Cl)cc1)c1nnc(Cc2ccc(Cl)cc2Cl)o1,7%,x,x,-3,x,x
CC(C)OP(=O)(CP(=O)(OC(C)C)OC(C)C)OC(C)C,x,x,x,-13,x,x
C#CCn1c(S(=O)(=O)Cc2ccccc2Cl)nc(-c2ccccc2)c1-c1ccccc1,1%,-6%,1,x,-5,10µM*
O=C(CNC(=O)C1CCCCC1)OCc1ccccc1,x,1%,-13,x,x,x
CCOc1cc(/C=N/NC(=O)c2ccccn2)ccc1OC(=O)c1ccc(F)cc1,3%,14%,15,-93*,-4,x
O=C(NC1CCCCC1)c1cc(-c2cccc(Cl)c2)on1,1%,4.5µM*,26,-15,-2,x
COc1ccc2sc(NCc3ccccc3)nc2c1,-1%,2.8µM*,42,-2,0,x
CCn1c(O)c(N=Nc2ccc3ccccc3n2)c2ccccc21,4%,41%,34,-4,1,-16%
CCOc1ccc(NC(=O)C(=O)NCC(c2cccnc2)N2CCc3ccccc32)cc1 (configuration not stated),1%,x,x,-64*,x,x
O=[N+]([O-])c1cc(/C=N/O)ccc1Oc1ccccc1Cl,3%,7.1µM*,-20,-12,-1,-15%
Cc1ccc(CN(Cc2ccco2)C(=O)COc2cc(C)c(Cl)c(C)c2)cc1,0%,-41%,x,x,x,x
O=C(c1ccccc1)c1c2c(cc3sc4ccccc4[n+]13)-c1cccc3cccc-2c13,1%,-74%,0,-16,2,10µM*
NC(=O)C1CCN(c2nc(-c3cccc(Cl)c3)cs2)CC1,0%,4µM*,7,x,-1,x
COc1cc2c(cc1N)-c1ccc(N)cc1C2=O,x,10µM*,x,-7,-1,x
CC(=O)N/N=C/c1ccc([N+](=O)[O-])o1,x,x,x,3,x,x
COc1cc2c(NC3CCN(C)CC3)nc(N3CCN(C)CC3)nc2cc1OCCCN(C)C,x,0%,x,x,x,x
CC(=O)c1cc(-c2ccccc2)n(CCC(=O)Nc2cc(C)cc(C)c2)c1C,-1%,x,x,-24,x,x
O=c1[nH]c(COc2ccccc2)nc2ccccc12,3%,50%,-7,5,-1,x
O=[N+]([O-])c1ccc(C(O)CSC(=S)N2CCCCC2)cc1 (configuration not stated),3%,4µM*,-8,-3,0,x
CC1CCCC(C)N1S(=O)(=O)c1ccc(NC(=O)CNC2CCCC2)cc1 (configuration not stated),-1%,-30%,10,3,1,x
COc1c(C)cc(Br)cc1C(=O)Nc1ccc(N2CCN(S(C)(=O)=O)CC2)cc1,0%,5%,8,-13,3,1%[46.1 µM]
CC(C)c1nnc(NC(=O)CCC(=O)N2CCN(c3ccc(Cl)cc3)CC2)s1,-1%,-8%,-15,-67*,-4,x
SMILES,RXFP1 ag,BRCA1 expr act,Giardia kill,RXFP1 antagonist,IL2 activator,NPSR antag
Cn1c(SCc2ccccc2F)nnc1-c1ccccn1,4%,11µM*,-12,4,0,24%
Cc1sc2nc[nH]c(=S)c2c1-c1ccccc1,3%,-20%,1,-91*,0,-19%
CC(C)Sc1nnc(-c2c[nH]c3ccccc23)n1C,-1%,7.1µM*,-28,-14,-2,-16%[46.1 µM]
CC(=O)c1cccc(NC(=O)Cn2c(=O)c(CNc3ccc(C)cc3)cc3cc4c(cc32)OCCO4)c1,7%,1%,x,x,x,x
CC1CCCN(C(=O)CSc2nc3ccccc3o2)C1 (configuration not stated),3%,8.9µM*,9,-11,-3,-12%[46.1 µM]
Nc1ccc(/C=C/c2nc3ccccc3s2)cc1,x,5%,x,x,x,x
COc1ccc2nc(/C=N/NC(=O)[C@@H]3CCCN3C(=O)OC(C)(C)C)ccc2c1,-2%,7.1µM*,0,-1,-1,7%
CC(=O)c1ccc(C(=O)N(CCCN(C)C)c2nc3c(C)c(C)ccc3s2)cc1,0%,-14%,x,x,x,x
CC(/C=N\NC(=O)c1cc(C)oc1C)=C\c1ccccc1,-1%,2µM*,6,-4,-2,-10%
CC(=O)c1ccc(O)c(C(N)=O)c1,x,x,x,-18,x,x
Cc1ccc([C@H]2Nc3ccc(S(=O)(=O)Nc4cccc(Cl)c4C)cc3[C@H]3C=CC[C@H]32)cc1,2%,7%,-22,-62*,x,x
CCOC(=O)c1ccccc1NC(=O)c1cnc(N2CCOCC2)c2ccccc12,3%,x,x,-16,x,x
COc1ccc(/C=C/c2ccncc2)cc1,-1%,10µM*,-3,-10,-1,-14%[46.1 µM]
CCc1nc2sc3ccccc3c(=O)c2c(=O)n1Cc1ccco1,1%,8%,3,-7,1,-22%[46.1 µM]
COc1ccc(NC(=O)c2cccs2)c([N+](=O)[O-])c1,-4%,5.6µM*,-25,-6,0,-5%[46.1 µM]
COc1cc2c3nnc(-c4ccc(F)cc4)c-3cn(Cc3ccccc3)c2cc1OC,1%,-9%,-28,x,199*,-2%[46.1 µM]
COc1cc(/C=C/c2cc(C(=O)O)c3ccccc3n2)ccc1OC(F)F,7%,2.5µM*,u,2,0,38%
CCN1C(=O)/C(=C\N2CCCc3ccccc32)SC1=S,-2%,-10%,-6,4,9,-1%[46.1 µM]
CC(C)c1ccc(NC(=O)CCNS(=O)(=O)c2ccc3c(c2)oc(=O)n3C)cc1,5%,x,x,2,x,x
C/C(=N/NC(=O)c1cccc(N2CCCC2=O)c1)c1ccc(Br)cc1,0%,30%,15,16,-2,x
COc1cc(NS(=O)(=O)c2ccc(NC(=S)NC(=O)/C=C/c3ccc(F)cc3)cc2)ncn1,1%,8%,1,4,3,31%[7.67 µM]
c1cncc(CSc2ccc(-c3cccs3)nn2)c1,17%,10µM*,-9,-2,2,-4%
CCCCOc1ccc(C2c3c(-c4ccccc4O)n[nH]c3C(=O)N2Cc2ccncc2)cc1OC (configuration not stated),0%,x,x,-13,x,x
O=C(CN1C(=O)COc2ccc(S(=O)(=O)NC3CCCC3)cc21)Nc1ccc(Cl)cc1,1%,x,x,-15,x,x
